This note sets out measurements from PubChem BioAssay (NCATS).

Each structure is given as a SMILES string. “And” between values parts separate entries of the source, which are not always exact repeats. Identical values can stand only once. Inconclusive results are not listed. A number with no mark means an inactive call. Calls follow the shape of the dose curve; as a rule, active = well fitted inhibition curve with a large enough effect; inconclusive = small, poorly fitted or top-dose-only effect; inactive = flat fitted curve, though single readings scatter. Where a SMILES comes first, the peptide text is derived from it. Bridges are numbered along the chain shown (N, C = ends).
% is scaled to controls: 0 for no effect and ±100 for the full control effect.

In the assay the test system is KB-3-1. Put plainly: Cytotoxic Profiling of Annotated Libraries Using Quantitative High-Throughput Screening (AID 1296008). Also: nearly all actives have a fitted effect of over 60% in size. The following applies: Five cell lines viability, CellTiter-Glo ATP luminescence, 48-72 h; max response: hits give low values. Put shortly:
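Cytotoxicity was measured as CellTiter-Glo ATP luminescence, read after 10 min at room temperature. Compound treatment of the cells lasted 48 or 72 hr at 37 degrees Celsius in a qHTS format.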
(In general: Cellular ATP, detected with luciferase, serves as a proxy for viable cell number.)
Consider `O=C1O[C@H]2[C@H](O)[C@@H]1OC(O)[C@H]2O` (some centres not stated), for which the max response is -7.29%.

Turning to `C=C1C(=C/C=C2\CCC[C@]3(C)[C@@H]([C@H](C)CCCC(C)(C)O)CC[C@@H]23)C[C@@H](O)C[C@@H]1O`, the max response was 4.02%.

For `CC(C)NC(=O)N1CC[C@H](N=C2Nc3cc(F)ccc3N(CC(F)F)c3ccc(Cl)cc32)C1`, the max response was -1.78%.

Regarding `Cc1cc(-n2c(=O)[nH]c(=O)n(C)c2=O)ccc1Oc1ccc(S(=O)(=O)C(F)(F)F)cc1`, the max response was 28.3%.

In the case of `COC(=O)C1=C(C)NC(C)=C(C(=O)O[C@H]2CCN(Cc3ccccc3)C2)[C@H]1c1cccc([N+](=O)[O-])c1`, the max response is -25.4%.

Turning to `CC1(C)S[C@@H]2[C@H](NC(=O)[C@H](N)c3ccccc3)C(=O)N2[C@H]1C(=O)OCOC(=O)[C@@H]1N2C(=O)C[C@H]2S(=O)(=O)C1(C)C`, the max response was -17%.

In the case of `NCCCC[C@H](NC(=O)[C@@H]1CCCN1C(=O)[C@@H]1CSSC[C@H](NC(=O)CNC(=O)CNC(=O)CN)C(=O)N[C@@H](Cc2ccc(O)cc2)C(=O)N[C@@H](Cc2ccccc2)C(=O)N[C@@H](CCC(N)=O)C(=O)N[C@@H](CC(N)=O)C(=O)N1)C(=O)NCC(N)=O` (H-GGGCYFQNCPKG-NH2; disulfide 4-9), the max response was -6.41%.

Regarding `OC(CN1CCCCC1)c1cc(-c2ccccc2)on1` (configuration not stated), the max response was -12.7%.

Consider `COc1ccc(C(=O)Nc2ccccc2CCC2CCCCN2C)cc1` (configuration not stated), for which the max response is -11.1%.

On to `O=C(Cn1cnnn1)N[C@@H]1C(=O)N2C(C(=O)O)=C(CSc3nncs3)CS[C@H]12`, for which the max response is -22.7% and -13.7%.

`O=C(O)c1ccccc1[O-].O=C(O)c1ccccc1[O-].[Zn+2]`: the max response was -8.24%.

As for `O=C(Nc1ccc(/C=C/c2ccc(NC(=O)c3cc(S(=O)(=O)O)c4cccnc4c3O)cc2S(=O)(=O)O)c(S(=O)(=O)O)c1)c1cc(S(=O)(=O)O)c2cccnc2c1O`, the max response is 0.4%.
